Shown are actives, neighbours in structure and some others; about 28% of the full set was active somewhere.
CYP2C9 activ – activators of human CYP2C9 | recombinant CYP2C9, luciferin-H conversion, luminescence; hits give high values; factor 1 = untreated enzyme, 0 = blocked | activation factor at 5 µM | 96,000 tested, 1.4% active | AID 1024;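 active = activation factor of 2 or more for CYP2C9 at a 5 µM dose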;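 note: 0 = sulfaphenazole-blocked wells and 1 = vehicle-only wells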
Target sequence (P11712 whole entry, looked up): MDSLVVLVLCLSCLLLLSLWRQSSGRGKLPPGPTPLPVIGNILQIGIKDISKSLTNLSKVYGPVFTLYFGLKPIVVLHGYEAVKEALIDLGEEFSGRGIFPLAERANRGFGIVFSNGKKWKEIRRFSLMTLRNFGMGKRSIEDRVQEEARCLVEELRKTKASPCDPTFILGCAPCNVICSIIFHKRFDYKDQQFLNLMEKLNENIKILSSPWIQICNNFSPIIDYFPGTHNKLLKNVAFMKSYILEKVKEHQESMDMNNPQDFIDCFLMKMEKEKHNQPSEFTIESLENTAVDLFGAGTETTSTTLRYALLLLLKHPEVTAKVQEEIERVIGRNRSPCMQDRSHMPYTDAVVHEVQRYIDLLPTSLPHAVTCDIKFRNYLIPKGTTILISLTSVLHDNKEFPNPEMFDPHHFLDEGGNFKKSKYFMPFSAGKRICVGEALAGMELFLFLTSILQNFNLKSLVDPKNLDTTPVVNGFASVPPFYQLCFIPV
CYP2C19 activ – increases human CYP2C19 enzyme activity; recombinant CYP2C19, luciferin-H EGE luminescence; hits give high values; 0 = fully inhibited enzyme, 1 = untreated enzyme; P33261; 96,000 tested, under 10 active; activation factor at 5 µM;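 active = activation factor of at least 2 at 5 µM in the primary screen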;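 note: 0 = wells with 2.5 mM tranylcypromine and 1 = vehicle-only wells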
CYP2C9 inhib – inhibitors of human CYP2C9 | CYP2C9 Supersomes, luciferin-H conversion, luminescence | P11712 | inhibition, % at 5 µM | AID 777 | 96,000 tested, 20% active;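 active = blocking of liver enzyme CYP2C9 beyond about 50% at 5 µM, limit read from the data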
Plk1 PBD FP – Plk1 (human) PBD binding inhibition | 97,000 tested, 0.13% active | P53350 | Plk1 PBD phosphopeptide binding, fluorescence polarization | inhibition, %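 (tested at about 20 µM)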; in the data active = inhibition above about 34%, passing the limit was not always enough
CYP2C19 inh – blocks human cytochrome P450 2C19. AID 778. inhibition, % at 5 µM. 96,000 tested, 21% active. P33261. CYP2C19 Supersomes, luciferin-H EGE luminescence, 30 min;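 active = CYP2C19 inhibition above a set limit at 5 µM in the primary screen, cut at about 50% in these data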;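 note: plate controls were negative control wells for no effect and 2.5 mM tranylcypromine positive control for full effect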
PLK1 inh – inhibitors of human PLK1 kinase; P53350; recombinant PLK1 kinase, TR-FRET peptide phosphorylation; inhibition, % at 10 µM; 97,000 tested, 0.53% active; AID 619;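 active = inhibition of 50% or more in the single-concentration screen; inactive = inhibition below 50%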;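 note: 0% = DMSO max control and 100% = H-89 dihydrochloride min control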
Active calls of the source: *; . = no result given.

SMILES | CYP2C9 activ | CYP2C19 activ | CYP2C9 inhib | Plk1 PBD FP | CYP2C19 inh | PLK1 inh
Nc1ccc(C(O)(C(F)(F)F)C(F)(F)F)cc1 | 0.9 | 1 | 7 | 14 | -4 | -10
O=C(CN1C(=O)CCSc2ccccc21)Nc1cccc(F)c1 | 0.3 | 0.2 | 67* | . | 78* | .
CCOc1ccc(NC(=O)C2CCCN(S(=O)(=O)c3cccc4nsnc34)C2)cc1 (stereo not drawn) | 1 | 1 | 4 | -15 | 0 | 1
COc1ccc(S(=O)(=O)Nc2ccccc2OC)cc1C | 2.9* | 0 | -186 | 4 | 100* | -11
COc1ccccc1NC(=O)CCn1c(=O)sc2ccccc21 | . | . | . | -5 | . | -12
CSc1ccc(S(=O)(=O)NCc2ccc(C)cc2)cc1 | 1.6 | 0.1 | -62 | -10 | 95* | -7
COc1cc(NC(=O)Cn2nc(Cc3cccnc3)c3ccccc3c2=O)cc(OC)c1OC | 0.4 | 0.5 | 62* | 16 | 54* | -13
COc1cccc2cc(C(=O)NCc3ccco3)c(=Nc3ccc(C(=O)O)cc3)oc12 | 0.9 | 0.9 | 14 | -10 | 12 | -8
COc1ccc(NC(=O)OC(C)C)cc1 | 1 | 0.8 | -4 | -13 | 16 | -12
O=C(COC(=O)c1cc(S(=O)(=O)N2CCc3ccccc3C2)ccc1Cl)NCc1ccco1 | 0.3 | 0.6 | 66* | -28 | 40 | 13
COc1ccc(N(CC(=O)NCc2ccccc2OC)S(=O)(=O)c2c(C)nn(C)c2C)cc1 | 0.1 | 0.3 | 94* | -15 | 66* | -8
CCC(C)(C)n1nnnc1C(c1cc2cc(C)ccc2[nH]c1=O)N1CCCC1 (stereo not drawn) | 0.8 | 1 | 17 | 10 | 1 | -18
CCCCCCSc1nnc(-c2cnn(-c3ccccc3)c2-n2cccc2)n1C | 0.4 | 0.5 | 61* | -18 | 47 | -4
COc1cccc(C2(O)CCN(C(=O)c3cccs3)CC2)c1 | 0.7 | 0.5 | 25 | . | 46 | .
CCOC(=O)C1CCCN(S(=O)(=O)c2cn(C)c(=O)n(C)c2=O)C1 (stereo not drawn) | 0.8 | 0.2 | 16 | -30 | 78* | -13
COc1ccc(S(=O)(=O)N(C)CC(=O)Nc2ccc3c(c2)OCO3)cc1 | 0.5 | 0.4 | 54* | 0 | 61* | 5
Cc1ccc(CN2CCN(CC(=O)NC(C)CCc3ccccc3)C2=O)cc1 (stereo not drawn) | 0.3 | 0.4 | 67* | -10 | 58* | -27
CCC(C)C(NC(=O)[C@@H](NC(=O)c1ccccc1F)C(C)C)C(=O)OC (stereo partly drawn) | 1 | 0.9 | 2 | -11 | 11 | -9
Cc1ccc2c(c1)NC(=O)C(CC(=O)NCCN(CC(C)C)CC(C)C)O2 (stereo not drawn) | 0.5 | 1 | 51* | 0 | 4 | -16
CCn1c2ccccc2c2nnc(SCC(=O)NCc3cccs3)nc21 | 0.6 | 0 | 36 | . | 96* | .
CCCSC(=O)N(CC)CC(=O)Nc1c(CC)cccc1CC | 0.4 | 0.3 | 62* | -23 | 66* | -19
Cc1cc(C)n(Cc2ccc(C(=O)NCCC3=CCCCC3)o2)n1 | 0.8 | 0.6 | 18 | -8 | 41 | -1
O=C(Oc1ccc2ccccc2c1)c1ccccc1 | 0.9 | 1 | 14 | 1 | -3 | -3
Cc1ccc(-n2ncc(C(=O)NCc3ccc4c(c3)OCO4)c2NC(=O)c2ccco2)cc1C | 0.1 | 0.4 | 87* | -8 | 64* | -10
Cn1c(SCC(=O)c2ccc(F)cc2)nnc1-c1cnccn1 | 1.1 | 0.6 | -6 | 5 | 37 | -6
SMILES | CYP2C9 activ | CYP2C19 activ | CYP2C9 inhib | Plk1 PBD FP | CYP2C19 inh | PLK1 inh
O=C(CNC(=O)c1ccc(Cl)cc1Cl)NCCCn1ccnc1 | 0.5 | 0.3 | 51* | 18 | 69* | -5
Cc1cc(C)cc(NC(=O)C/C(N)=N/O)c1 | 1 | 1 | 1 | -9 | -3 | -9
Cc1ccc2oc(-c3cccc(NC(=O)Cc4cccs4)c3)nc2c1 | 0.2 | 0.8 | 84* | -29 | 21 | -24
CCOC(=O)N1CCN(C(=O)CSc2nnc(-c3ccc(C)c(C)c3)o2)CC1 | 0.8 | 1.1 | 18 | -10 | -9 | -5
O=S(=O)(NC1CC1)c1cccc(S(=O)(=O)N2CCCC2)c1 | 0.9 | 0.2 | 5 | -9 | 82* | -6
O=C(COC(=O)c1cc(-c2ccc(Cl)s2)nc2ccccc12)NCc1ccco1 | 0.8 | 1.2 | 17 | 4 | -15 | -10
Cc1ccc(Oc2ncccc2/C=N/OCc2ccc(Cl)cc2Cl)cc1 | 1 | 1 | 0 | -11 | -3 | -12
CC(C)(O)C#Cc1ccc(C(=O)NCc2cccs2)s1 | 0.9 | 1.1 | 6 | 29 | -8 | -11
CCc1cccc2c(C#N)cn(CC(=O)NCCOC)c12 | 1 | 0.7 | 1 | -13 | 33 | -19
CCOC(=O)C1=C(C)Nc2nnnn2C1c1ccccc1Cl (stereo not drawn) | . | . | . | 10 | . | -11

From PubChem BioAssay
